In PubChem BioAssay (NCATS):
Inconclusive results are not listed. The source made the active and inactive calls. Calls come from the whole dose curve; as a rule, active = well fitted curve in the direction sought with a large enough effect; inconclusive = small, poorly fitted or top-dose-only effect, or another doubt; inactive = no such curve, though single readings can be large; an effect the other way counts as inactive or inconclusive.

Experiments:
[1] = system: NIH3T3; experiment: Cytotoxic Profiling of Annotated Libraries Using Quantitative High-Throughput Screening (AID 1296008); conditions: Five cell lines viability, CellTiter-Glo ATP luminescence, 48-72 h; max response: stronger effect = lower value; note: nearly all actives have a fitted effect of over 60% in size
Summary of the method: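 Cytotoxicity was measured as CellTiter-Glo ATP luminescence, read after 10 min at room temperature. Compound treatment of the cells lasted 48 or 72 hr at 37 degrees Celsius in a qHTS format.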

[2] = system: HACAT; experiment: qHTS assay to identify novel small-molecules to repurpose for Merkel cell carcinoma treatment (AID 1296009); conditions: MCC and control cell lines, CellTiter-Glo viability, 72 h; at 44.8 µM (top of the series) unless noted; note: nearly all actives have a fitted effect of over 60% in size; note: potency is the fitted concentration of half-maximal effect
Summary of the method: (§1)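 After compound transfer in DMSO, plates were kept 72 hr at 37 degree celsius. Luminescent ATP signal from CellTiter-Glo served as viability measure, normalized against DMSO and no-cell controls.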

[3] = system: MCC-13; experiment: as above; conditions: MCC and control cell lines, CellTiter-Glo viability, 72 h; series mostly up to 46 µM
Summary of the method: as §1

[4] = system: MCC-26; experiment: as above; conditions: MCC and control cell lines, CellTiter-Glo viability, 72 h; series mostly up to 46 µM
Summary of the method: as §1

[5] = system: MKL-1; experiment: as above; conditions: MCC and control cell lines, CellTiter-Glo viability, 72 h; series mostly up to 46 µM
Summary of the method: as §1

[6] = system: MKL-2; experiment: as above; conditions: MCC and control cell lines, CellTiter-Glo viability, 72 h; series mostly up to 46 µM
Summary of the method: as §1

[7] = system: UISO; experiment: as above; conditions: MCC and control cell lines, CellTiter-Glo viability, 72 h; series mostly up to 46 µM
Summary of the method: as §1

[8] = system: WaGa; experiment: as above; conditions: MCC and control cell lines, CellTiter-Glo viability, 72 h; series mostly up to 46 µM
Summary of the method: as §1

[9] = system: C33A; experiment: Primary qHTS to identify gynecologic anti-cancer compounds using libraries of approved drugs and bioactive compounds (AID 1345084); conditions: Gynecologic cancer cell panel viability, ATPlite luminescence, 48 h; series mostly up to 57.5 µM; note: nearly all actives have a fitted effect of over 55% in size
Summary of the method: (§2)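 Luminescence from the ATPlite ATP-monitoring reagent indicates viable cell number; lower signal means cytotoxicity. Cells received compound 16 h after seeding and were exposed for 48 h across five concentrations.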

[10] = system: CAOV3; experiment: as above; conditions: Gynecologic cancer cell panel viability, ATPlite luminescence, 48 h; series mostly up to 57.5 µM
Summary of the method: as §2

[11] = system: CASKI; experiment: as above; conditions: Gynecologic cancer cell panel viability, ATPlite luminescence, 48 h; series mostly up to 57.5 µM
Summary of the method: as §2

[12] = system: Es-2; experiment: as above; conditions: Gynecologic cancer cell panel viability, ATPlite luminescence, 48 h; series mostly up to 57.5 µM
Summary of the method: as §2

[13] = system: HeLa; experiment: as above; conditions: Gynecologic cancer cell panel viability, ATPlite luminescence, 48 h; series mostly up to 57.5 µM
Summary of the method: as §2

[14] = system: Hek293T; experiment: as above; conditions: Gynecologic cancer cell panel viability, ATPlite luminescence, 48 h, control line for the selectivity index; series mostly up to 57.5 µM
Summary of the method: as §2

[15] = system: JEG-3; experiment: as above; conditions: Gynecologic cancer cell panel viability, ATPlite luminescence, 48 h; series mostly up to 57.5 µM
Summary of the method: as §2

[16] = system: OV90; experiment: as above; conditions: Gynecologic cancer cell panel viability, ATPlite luminescence, 48 h; series mostly up to 57.5 µM
Summary of the method: as §2

[17] = system: PA-1; experiment: as above; conditions: Gynecologic cancer cell panel viability, ATPlite luminescence, 48 h; series mostly up to 57.5 µM
Summary of the method: as §2

[18] = system: SKOV3; experiment: as above; conditions: Gynecologic cancer cell panel viability, ATPlite luminescence, 48 h; series mostly up to 57.5 µM
Summary of the method: as §2

[19] = system: HEK293T; experiment: qHTS assay to identify novel small-molecules to repurpose for Merkel cell carcinoma treatment (AID 1296009); conditions: MCC and control cell lines, CellTiter-Glo viability, 72 h; at 44.8 µM (top of the series) unless noted; note: nearly all actives have a fitted effect of over 60% in size; note: potency is the fitted concentration of half-maximal effect
Summary of the method: as §1

[20] = system: NIH3T3; experiment: as above; conditions: MCC and control cell lines, CellTiter-Glo viability, 72 h; at 44.8 µM (top of the series) unless noted
Summary of the method: as §1
% is set by controls: 0 for no effect and ±100 for the full control effect.

Cc1c(N)c(=O)n(-c2ccccc2)n1C
inactive: max response [1] -4.09% | outcome [2] | Potency [3] | Potency [4] | Potency [5] | Potency [6] | Potency [7] | Potency [8] | Potency [9] | Potency [10] | Potency [11] | Potency [12] | Potency [13] | Potency [14] | Potency [15] | Potency [16] | Potency [17] | Potency [18]

C[N+]1(C)[C@@H]2CC(OC(=O)[C@H](CO)c3ccccc3)C[C@H]1[C@@H]1O[C@@H]12 (some centres undefined)
inactive: max response [1] 4.27% | outcome [2] | outcome [19] | Potency [3] | Potency [5] | Potency [6] | Potency [7] | Potency [8] | Potency [9] | Potency [10] | Potency [11] | Potency [12] | Potency [13] | Potency [14] | Potency [15] | Potency [16] | Potency [17] | Potency [18]

Nc1ccc(C(=O)O)c(O)c1
inactive: outcome [1] | outcome [2] | Potency [3] | Potency [5] | Potency [6] | outcome [20] | Potency [7] | Potency [8] | Potency [9] | Potency [10] | Potency [11] | Potency [12] | Potency [13] | Potency [14] | Potency [15] | Potency [16] | Potency [17] | Potency [18]

CN1CC(=O)N/C1=N/C(=O)Nc1cccc(Cl)c1
inactive: max response [1] -0.466% | outcome [2] | outcome [19] | Potency [3] | Potency [5] | Potency [6] | Potency [7] | Potency [8] | Potency [9] | Potency [10] | Potency [11] | Potency [12] | Potency [13] | Potency [14] | Potency [15] | Potency [16] | Potency [17] | Potency [18]

N=C(N)N
inactive: outcome [1] | outcome [2] | outcome [19] | Potency [3] | Potency [4] | Potency [5] | Potency [6] | outcome [20] | Potency [7] | Potency [8] | Potency [9] | Potency [10] | Potency [11] | Potency [12] | Potency [13] | Potency [14] | Potency [15] | Potency [16] | Potency [18]

CCCCCCCCCCCC(=O)[O][Sn]([CH2]CCC)([CH2]CCC)[O]C(=O)CCCCCCCCCCC
inactive: max response [1] 4.84% | outcome [2] | Potency [3] | Potency [4] | Potency [5] | Potency [6] | Potency [7] | Potency [8] | Potency [9] | Potency [10] | Potency [11] | Potency [12] | Potency [13] | Potency [14] | Potency [15] | Potency [16] | Potency [17] | Potency [18]

CO[C@@]1(NC(=O)Cc2cccs2)C(=O)N2C(C(=O)O)=C(COC(N)=O)CS[C@@H]21
inactive: outcome [1] | outcome [2] | outcome [19] | Potency [3] | Potency [4] | Potency [5] | Potency [6] | outcome [20] | Potency [7] | Potency [8] | Potency [9] | Potency [10] | Potency [11] | Potency [12] | Potency [13] | Potency [14] | Potency [15] | Potency [16] | Potency [17] | Potency [18]

CN(C)CCn1nnnc1SCC1=C(C(=O)O)N2C(=O)[C@@H](NC(=O)Cc3csc(N)n3)[C@H]2SC1
inactive: outcome [1] | outcome [2] | Potency [3] | Potency [4] | Potency [5] | Potency [6] | outcome [20] | Potency [7] | Potency [8] | Potency [9] | Potency [10] | Potency [11] | Potency [12] | Potency [13] | Potency [14] | Potency [15] | Potency [16] | Potency [17] | Potency [18]

CC(C)(C)c1nnc(NS(=O)(=O)c2ccc(N)cc2)s1
inactive: max response [1] -3.74% | outcome [2] | Potency [3] | Potency [4] | Potency [5] | Potency [6] | Potency [7] | Potency [8] | Potency [9] | Potency [10] | Potency [11] | Potency [12] | Potency [13] | Potency [14] | Potency [15] | Potency [16] | Potency [17] | Potency [18]

COC(=O)C1=C(C)NC(C)=C(C(=O)OCC(C)=O)C1c1ccccc1[N+](=O)[O-] (centres undefined)
active: Potency [5] 21.1 µM | Potency [6] 10.6 µM
inactive: max response [1] -4.97% | outcome [2] | outcome [19] | Potency [9] | Potency [10] | Potency [11] | Potency [12] | Potency [14] | Potency [15] | Potency [16] | Potency [17] | Potency [18]

O=C(Nc1ccc(C(=O)O)c(O)c1)c1ccccc1
inactive: max response [1] -1.76% | outcome [2] | outcome [19] | Potency [3] | Potency [4] | Potency [5] | Potency [6] | Potency [7] | Potency [8] | Potency [9] | Potency [10] | Potency [11] | Potency [12] | Potency [13] | Potency [14] | Potency [15] | Potency [16] | Potency [17] | Potency [18]

NS(=O)(=O)c1ccc(-n2nc(C(F)(F)F)cc2-c2ccc(Cl)cc2)cc1
inactive: max response [1] -15.5% | outcome [2] | Potency [9] | Potency [10] | Potency [11] | Potency [12] | Potency [13] | Potency [14] | Potency [15] | Potency [16] | Potency [17] | Potency [18]

CS(=O)(=O)c1ccc(-n2nc(C(F)(F)F)cc2-c2ccc(F)cc2)cc1
inactive: max response [1] -2.48% | outcome [2] | Potency [9] | Potency [10] | Potency [11] | Potency [12] | Potency [13] | Potency [14] | Potency [15] | Potency [16] | Potency [17] | Potency [18]

NCCO
inactive: max response [1] -0.614% | outcome [2] inactive [at 92 µM] | Potency [3] | Potency [5] | Potency [6] | Potency [7] | Potency [8] | Potency [9] | Potency [10] | Potency [11] | Potency [12] | Potency [13] | Potency [14] | Potency [15] | Potency [16] | Potency [17]
